JMJD2A Tudor inh: qHTS Assay for Inhibitors of JMJD2A-Tudor Domain; Lysine-specific demethylase 4A (Homo sapiens), O75164; AlphaScreen JMJD2A-Tudor / H3K4me3 peptide binding; Potency, µM (series often up to 114 µM), actives largely listed as inhibitors; 390,000 tested, 4.4% active; also: nearly all actives have a fitted effect of over 50% in size
CtBP-E1A inh: qHTS Assay for Inhibitors of the CtBP/E1A Interaction; 340,000 tested, 0.49% active; AID 651724, 2012; activity change, % (concentration not given with the values); CtBP / adenovirus E1A interaction (AlphaScreen); AlphaScreen GST-E1A/His-CtBP binding, 1536-well; hits give low values; in the data active = activity change below about -65%; inconclusive = mostly about -30% to -63%
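AlphaScreen with 125 nM GST-E1A and 125 nM His-CtBP (5X stocks) in Tris pH 8.0, 300 mM NaCl, BSA, Tween 20, TCEP. Compounds preincubated 2 h at 37 deg C, then glutathione donor/nickel acceptor beads added for 1 h at 37 deg C in dark.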
G9a inh: qHTS Assay for Inhibitors of Histone Lysine Methyltransferase G9a. Histone-lysine N-methyltransferase EHMT2 (Homo sapiens), Q96KQ7. G9a H3K9 monomethylation, AlphaScreen, 2 h. Potency, µM (titrated, usually from 102 µM), hits mostly inhibitors. 350,000 tested, 8.8% active; also: nearly all actives have a fitted effect of over 75% in size
Target sequence (Q96KQ7 913-1193 limits assumed): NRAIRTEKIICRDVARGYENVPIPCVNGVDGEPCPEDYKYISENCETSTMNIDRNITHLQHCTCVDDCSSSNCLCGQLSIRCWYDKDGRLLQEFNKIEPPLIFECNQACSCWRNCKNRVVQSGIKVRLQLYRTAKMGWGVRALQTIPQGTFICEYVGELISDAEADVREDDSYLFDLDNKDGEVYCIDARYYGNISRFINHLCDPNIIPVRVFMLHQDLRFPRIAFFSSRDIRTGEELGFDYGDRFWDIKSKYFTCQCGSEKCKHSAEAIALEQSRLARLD
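Enzyme 20 nM + cpd, 15 min RT; add b-H3K9 pep 500 nM / SAM 20 uM; 2 h RT; anti-H3K9me1 Ab 0.5 ug/mL + SA donor / anti-rabbit acceptor beads 20 ug/mL each, 10 min; AlphaScreen read.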
BAZ2B block: qHTS Assay for Inhibitors of BAZ2B | Bromodomain adjacent to zinc finger domain protein 2B (Homo sapiens), Q9UIF8 | AlphaScreen BAZ2B-H3K14Ac peptide displacement | Potency, µM (top dose mostly 114 µM), hits mostly inhibitors | 360,000 tested, 4.4% active; also: nearly all actives have a fitted effect of over 60% in size
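Complex of BAZ2B and biotin-H3K14Ac (50 nM apiece) forms over 30 min at RT, then faces library compounds up to 110 uM for another 30 min; AlphaScreen beads added, 20 min dark incubation, luminescence read.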
Six1-Eya2 inh: qHTS Assay for Inhibitors of the Six1/Eya2 Interaction. Homeobox protein SIX1 (Homo sapiens) + Protein phosphatase EYA2 (Homo sapiens), …. 360,000 tested, 0.56% active. AlphaScreen GST-Six1/His-Eya2 binding, biochemical; hits give low values. activity change, % (concentration not given with the values). AID 651725, 2012; in the data active = activity change below about -65%; inconclusive = mostly about -30% to -63%
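AlphaScreen with GST-Six1 and His-Eya2 (5X mix: 250 nM and 500 nM), glutathione donor and nickel acceptor beads; buffer 50 mM Tris pH 8.0, 300 mM NaCl, 1 mM TCEP; 1 h at 37 C in the dark.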
HP1b chromo inh: HTS for Inhibitors of HP1-beta Chromodomain Interactions with Methylated Histone Tails | AlphaScreen HP1-beta / biotin-H3K9me3 peptide binding | Potency, µM (series often up to 114 µM), hits mostly inhibitors | Chromobox protein homolog 1 (Homo sapiens), P83916 | 390,000 tested, 0.56% active; also: nearly all actives have a fitted effect of over 70% in size
Target sequence (P83916 whole entry, looked up): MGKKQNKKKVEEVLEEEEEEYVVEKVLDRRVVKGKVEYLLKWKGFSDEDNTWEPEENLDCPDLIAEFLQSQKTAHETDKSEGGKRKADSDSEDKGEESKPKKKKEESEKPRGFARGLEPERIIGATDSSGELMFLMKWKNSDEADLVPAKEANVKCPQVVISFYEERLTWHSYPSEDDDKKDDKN
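HP1-beta protein (50 nM final) preincubated 30 min at room temperature with biotinylated H3(1-18)K9me3 peptide (50 nM) in PBS pH 7.4, 0.01% Tween-20, then compound added for 30 min. AlphaScreen streptavidin donor/nickel chelate acceptor beads (10 ug/mL final), 30 min dark, luminescence read.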
Each line names hits and unclear results; the compound was inactive in the other large screens. A selection: hits, their analogues and other compounds. The true share with any hit is near 10%. Unless noted, calls follow the shape of the dose curve; as a rule, active = well fitted inhibition curve with a large enough effect; inconclusive = small, poorly fitted or top-dose-only effect; inactive = no such curve, though single readings can be large or run the other way.

CC1C(=O)N2CCCc3cc(NS(=O)(=O)c4ccc([N+](=O)[O-])cc4)cc1c32 (centres undefined)	G9a inh inconclusive
O=C(CSc1nc2ccc(Cl)cc2[nH]1)Nc1ccc2[nH]c(=O)[nH]c2c1	JMJD2A Tudor inh inconclusive, G9a inh 5.6µM
Cc1oc(-c2ccc(Cl)cc2)cc1-c1nn2c(-c3ccco3)nnc2s1	G9a inh inconclusive, BAZ2B block 35µM (no result: JMJD2A Tudor inh, CtBP-E1A inh, Six1-Eya2 inh, HP1b chromo inh)
O=C1c2cccnc2C(=O)N1c1cccc([N+](=O)[O-])c1	JMJD2A Tudor inh inconclusive, BAZ2B block 56µM
O=C(CCC1N=C2c3ccccc3N=C(SCc3ccc(Cl)cc3)N2C1=O)N1CCN(c2ccccc2)CC1 (centres undefined)	none (no result: CtBP-E1A inh, Six1-Eya2 inh)
Cc1[nH]n(-c2ccccc2)c(=O)c1N=Nc1ccc(C#N)cc1	none
c1cncc(-c2cccnc2)c1	CtBP-E1A inh inconclusive, BAZ2B block 40µM, Six1-Eya2 inh inconclusive (no result: G9a inh)
O=C(O)c1cc(-c2cccnc2)nn1-c1ccccn1	G9a inh 28µM, BAZ2B block inconclusive
Cc1ccc(C)c(OCC(O)CNC2CCCC2)c1 (centres undefined)	none (no result: CtBP-E1A inh)
Cc1ccc(-n2nnnc2CNC(=O)c2ccccc2)cc1C	none (no result: CtBP-E1A inh, Six1-Eya2 inh)
Cc1cc(C(F)(F)F)c2c(n1)sc1c(O)cc(=O)[nH]c12	G9a inh inconclusive, BAZ2B block inconclusive
Cc1ccc2c(c1)S/C(=C/c1ccc[n+](C)c1)N2CCO	JMJD2A Tudor inh 25.1µM, G9a inh 14.1µM
CC(=O)c1c[nH]c(C(=O)NC2CCCCCC2)c1	none
CCOC(=O)c1cccnc1SC(CC)C(=O)N1CCOCC1 (centres undefined)	none
CSC1=N/C(=C\c2ccc(C)cc2)C(=O)S1	none
Nc1c(Cl)cc2c(c1Br)Cc1ccccc1-2	none (no result: G9a inh, BAZ2B block)
Fc1ccc(-c2csc3ncnc(Nc4ccc(N5CCOCC5)cc4)c23)cc1	JMJD2A Tudor inh inconclusive, BAZ2B block 40µM, Six1-Eya2 inh inconclusive
OCCNCc1cccc(-c2ccccc2)c1O	none (no result: G9a inh, BAZ2B block)
O=C1CCC(=O)N1OCCCOc1ccc(Br)cc1Cl	none
CCCCNC(=O)c1ccc2c(=O)n(-c3ccccc3)c(=O)[nH]c2c1	none (no result: CtBP-E1A inh, Six1-Eya2 inh)
O=C(NCc1ccccc1)c1cccnc1	G9a inh inconclusive (no result: CtBP-E1A inh)
Cc1ccc(S(=O)(=O)c2nc(C(C)(C)C)oc2N2CCOCC2)cc1	JMJD2A Tudor inh 35.5µM, G9a inh 8.91µM, HP1b chromo inh 50.1µM
Cc1ccc(C(=O)c2no[n+]([O-])c2C(=O)c2ccc(C)cc2)cc1	G9a inh 40µM, BAZ2B block inconclusive
O=C(O)c1cc(-c2ccccc2)nn1CC1CC(c2cccnc2)=NO1 (centres undefined)	none (no result: G9a inh, BAZ2B block)
CCn1c(SCC(=O)c2ccc(O)c(O)c2)nnc1-c1ccccc1OC	JMJD2A Tudor inh 28.2µM, G9a inh inconclusive, BAZ2B block 79.4µM, HP1b chromo inh inconclusive
COc1ccc(OC)c(Nc2nc(-c3sc(NC(=O)c4ccccc4)nc3C)cs2)c1	none (no result: JMJD2A Tudor inh, CtBP-E1A inh, Six1-Eya2 inh, HP1b chromo inh)
NC(=O)[C@@H]1CCNc2c(I)cc([N+](=O)[O-])cc2C(=O)N[C@@H](CO)C(=O)N[C@@H](Cc2ccc(O)cc2)C(=O)N1	G9a inh 10µM, BAZ2B block 79µM (no result: JMJD2A Tudor inh, CtBP-E1A inh, Six1-Eya2 inh, HP1b chromo inh)

Screening data (PubChem)
